# Experimental data: publication PMC8384837, “Expanding the binding specificity for RNA recognition by a PUF domain”
# Numbering of substitutions follows the chain as printed.
# Tests used:
# Experiment in all cases: yeast three-hybrid, YBZ-1, SC-Leu-His + 0.5 mM 3-AT, 4 days
# Details in all cases: tags: N-Gal4 AD-HA kept; label: inside an RPR1-promoter hybrid RNA with tandem MS2 sites; ssRNA
# PUM1 PUF domain R1-KGL = PUM1 PUF domain R1-KGL (Homo sapiens, UniProt Q14671 828-1176, S863K;R864G;Q867L)
# PUM1 PUF domain R1-KGL, sequence (Q14671 828-1176 S863K/R864G/Q867L): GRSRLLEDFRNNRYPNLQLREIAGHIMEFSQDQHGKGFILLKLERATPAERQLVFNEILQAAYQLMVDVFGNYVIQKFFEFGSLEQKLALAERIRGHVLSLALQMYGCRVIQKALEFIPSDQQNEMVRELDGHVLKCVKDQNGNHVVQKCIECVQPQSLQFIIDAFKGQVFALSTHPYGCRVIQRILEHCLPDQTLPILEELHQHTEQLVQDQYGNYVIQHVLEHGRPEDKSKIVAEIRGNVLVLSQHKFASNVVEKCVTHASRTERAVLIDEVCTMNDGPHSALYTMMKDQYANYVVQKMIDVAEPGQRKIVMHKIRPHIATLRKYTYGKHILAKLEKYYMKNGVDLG
# Procedure, shortened: (§1)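 Pumilio-1 PUF domain libraries, randomized (NNK) at the three base-contacting residues of each repeat, were co-expressed with matching RNA elements from a centromeric plasmid in strain YBZ-1 (LexA–MS2 coat fusion, HIS3 reporter). Transformants were plated on SC-Leu (input) and SC-Leu-His + 0.5 mM 3-AT (selection) for four days, and repeat regions were PCR-amplified and Illumina-sequenced. The interaction score is the log2 change in variant frequency from input to selection, with pseudocount 1 where absent.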
# PUM1 PUF domain R5-RHI = PUM1 PUF domain R5-RHI (Homo sapiens, UniProt Q14671 828-1176, C1007R;R1008H;Q1011I)
# Procedure, shortened: as §1
# PUM1 PUF domain R5-DFP = PUM1 PUF domain R5-DFP (Homo sapiens, UniProt Q14671 828-1176, C1007D;R1008F;Q1011P)
# PUM1 PUF domain R5-DFP, sequence (Q14671 828-1176 C1007D/R1008F/Q1011P): as the sequence (Q14671 828-1176 S863K/R864G/Q867L) above, with K36S, G37R, L40Q, C180D, R181F, Q184P counted along it
# Procedure, shortened: as §1
# PUM1 PUF domain R6-NFC = target: T1, PUM1 PUF domain R6-NFC (Homo sapiens, UniProt Q14671 828-1176, Y1044F;Q1047C)
# T1 sequence: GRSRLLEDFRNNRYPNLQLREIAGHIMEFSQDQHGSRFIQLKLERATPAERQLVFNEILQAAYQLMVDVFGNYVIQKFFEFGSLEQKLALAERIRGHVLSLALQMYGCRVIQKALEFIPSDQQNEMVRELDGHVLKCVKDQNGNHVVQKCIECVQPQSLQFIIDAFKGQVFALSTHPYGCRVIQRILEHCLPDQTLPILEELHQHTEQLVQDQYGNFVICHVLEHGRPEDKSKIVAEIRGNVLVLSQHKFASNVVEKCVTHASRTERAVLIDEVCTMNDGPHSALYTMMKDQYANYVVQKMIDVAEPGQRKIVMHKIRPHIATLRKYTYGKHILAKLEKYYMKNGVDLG
# Procedure, shortened: as §1
# PUM1 PUF domain R6-QFR = target: T2, PUM1 PUF domain R6-QFR (Homo sapiens, UniProt Q14671 828-1176, N1043Q;Y1044F;Q1047R)
# T2 sequence: T1 sequence with N216Q, C220R
# Procedure, shortened: as §1
# PUM1 PUF domain R8-AFR = PUM1 PUF domain R8-AFR (Homo sapiens, UniProt Q14671 828-1176, N1122A;Y1123F;Q1126R)
# Procedure, shortened: as §1
# PUM1 PUF domain R8-SWR = PUM1 PUF domain R8-SWR (Homo sapiens, UniProt Q14671 828-1176, N1122S;Y1123W;Q1126R)
# Procedure, shortened: as §1
# PUM1 PUF domain R8-RYL = PUM1 PUF domain R8-RYL (Homo sapiens, UniProt Q14671 828-1176, N1122R;Q1126L)
# Procedure, shortened: as §1
# PUM1 PUF domain R5-RAN = PUM1 PUF domain R5-RAN (Homo sapiens, UniProt Q14671 828-1176, C1007R;R1008A;Q1011N)
# PUM1 PUF domain R5-RAN, sequence (Q14671 828-1176 C1007R/R1008A/Q1011N): as the sequence (Q14671 828-1176 S863K/R864G/Q867L) above, with K36S, G37R, L40Q, C180R, R181A, Q184N counted along it
# Procedure, shortened: as §1
# PUM1 PUF domain R3-DWS = PUM1 PUF domain R3-DWS (Homo sapiens, UniProt Q14671 828-1176, C935D;R936W;Q939S)
# PUM1 PUF domain R3-DWS, sequence (Q14671 828-1176 C935D/R936W/Q939S): as the sequence (Q14671 828-1176 S863K/R864G/Q867L) above, with K36S, G37R, L40Q, C108D, R109W, Q112S counted along it
# Procedure, shortened: as §1
# PUM1 PUF domain R4-EPR = PUM1 PUF domain R4-EPR (Homo sapiens, UniProt Q14671 828-1176, N971E;H972P;Q975R)
# PUM1 PUF domain R4-EPR, sequence (Q14671 828-1176 N971E/H972P/Q975R): as the sequence (Q14671 828-1176 S863K/R864G/Q867L) above, with K36S, G37R, L40Q, N144E, H145P, Q148R counted along it
# Procedure, shortened: as §1
# PUM1 PUF domain R5-SGV = PUM1 PUF domain R5-SGV (Homo sapiens, UniProt Q14671 828-1176, C1007S;R1008G;Q1011V)
# PUM1 PUF domain R5-SGV, sequence (Q14671 828-1176 C1007S/R1008G/Q1011V): as the sequence (Q14671 828-1176 S863K/R864G/Q867L) above, with K36S, G37R, L40Q, C180S, R181G, Q184V counted along it
# Procedure, shortened: as §1
sequence,measurement,setting,value
GGCUAGAACUAGUGGAUCCCCCGGCGCCCGGCGGCUCGAGCCCGGGUAAGUGUAAAUGGUCUGCAUGCCGCCGGGCGCCAUGCCUGCAGGUCGACUCUAGAAAACAUG,binding signal,PUM1 PUF domain R1-KGL,1.8 log2 enrichment (interaction score)
GGCUAGAACUAGUGGAUCCCCCGGCGCCCGGCGGCUCGAGCCCGGGUAAGUGUUAAUAGUCUGCAUGCCGCCGGGCGCCAUGCCUGCAGGUCGACUCUAGAAAACAUG,binding signal,PUM1 PUF domain R5-RHI,5.86 log2 enrichment (interaction score)
same,binding signal,PUM1 PUF domain R5-DFP,5.24 log2 enrichment (interaction score)
GGCUAGAACUAGUGGAUCCCCCGGCGCCCGGCGGCUCGAGCCCGGGUAAGUGUAAAUAGUCUGCAUGCCGCCGGGCGCCAUGCCUGCAGGUCGACUCUAGAAAACAUG,binding signal,PUM1 PUF domain R6-NFC,3.34 log2 enrichment (interaction score)
same,binding signal,PUM1 PUF domain R6-QFR,7.93 log2 enrichment (interaction score)
same,binding signal,PUM1 PUF domain R5-RHI,3.02 log2 enrichment (interaction score)
same,binding signal,PUM1 PUF domain R8-AFR,3.56 log2 enrichment (interaction score)
same,binding signal,PUM1 PUF domain R8-SWR,6.3 log2 enrichment (interaction score)
same,binding signal,PUM1 PUF domain R8-RYL,5.73 log2 enrichment (interaction score)
same,binding signal,PUM1 PUF domain R5-RAN,2.14 log2 enrichment (interaction score)
same,binding signal,PUM1 PUF domain R3-DWS,4.09 log2 enrichment (interaction score)
same,binding signal,PUM1 PUF domain R4-EPR,4.56 log2 enrichment (interaction score)
GGCUAGAACUAGUGGAUCCCCCGGCGCCCGGCGGCUCGAGCCCGGGUAAGUGUGAAUAGUCUGCAUGCCGCCGGGCGCCAUGCCUGCAGGUCGACUCUAGAAAACAUG,binding signal,PUM1 PUF domain R5-SGV,2.69 log2 enrichment (interaction score)
